Measured values from PubChem BioAssay (NCI).
The panel holds about 83,000 compounds, 20% with a hit somewhere; the sample as a whole holds those more often.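 Single-dose data. Exposure time 48 hours. Values below 10 considered active.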 Calls of active or inactive are those of the source.

Assays:
Assay in all cases: NCI-60 one-dose screen, 48 h (100 = growth as untreated, 0 = no growth, -100 = all killed)
UACC-62 melanoma = details: 10 µM unless noted
TK-10 renal = details: 10 µM unless noted
MCF7 breast = details: 10 µM unless noted
HL-60(TB) leukemia = details: 10 µM unless noted
NCI-H226 lung = details: 10 µM unless noted
HOP-62 NSCLC = details: 10 µM unless noted
NCI-H460 lung = details: 10 µM unless noted
NCI-H522 lung = details: 10 µM unless noted
786-0 renal = details: 10 µM unless noted
COLO 205 colon = details: 10 µM
DU-145 prostate = details: 10 µM unless noted
K-562 leukemia = details: 10 µM unless noted
MALME-3M melanoma = details: 10 µM unless noted
MDA-MB-231 breast = details: 10 µM unless noted
RXF 393 renal = details: 10 µM unless noted
SF-268 CNS = details: 10 µM unless noted
SF-295 CNS = details: 10 µM unless noted
SF-539 CNS = details: 10 µM unless noted
UACC-257 melanoma = details: 10 µM unless noted
M14 melanoma = details: 10 µM unless noted
HCT-15 colon = details: 10 µM
SNB-75 CNS = details: 10 µM unless noted
SNB-19 CNS = details: 10 µM unless noted
PC-3 prostate = details: 10 µM unless noted
SK-MEL-5 melanoma = details: 10 µM unless noted
LOX IMVI melanoma = details: 10 µM unless noted
SK-MEL-28 melanoma = details: 10 µM unless noted
SK-MEL-2 melanoma = details: 10 µM unless noted
SN12C renal = details: 10 µM unless noted
UO-31 renal = details: 10 µM unless noted
ACHN renal = details: 10 µM unless noted
CAKI-1 renal = details: 10 µM unless noted
A498 renal = details: 10 µM unless noted
CCRF-CEM leukemia = details: 10 µM unless noted
MOLT-4 leukemia = details: 10 µM
SR leukemia = details: 10 µM
RPMI-8226 leukemia = details: 10 µM unless noted
OVCAR-8 ovarian = details: 10 µM unless noted
OVCAR-5 ovarian = details: 10 µM unless noted
OVCAR-4 ovarian = details: 10 µM unless noted
IGROV1 ovarian = details: 10 µM
OVCAR-3 ovarian = details: 10 µM unless noted
HS 578T breast = details: 10 µM unless noted
NCI/ADR-RES ovarian = details: 10 µM unless noted
T-47D breast = details: 10 µM unless noted
BT-549 breast = details: 10 µM
MDA-MB-435 melanoma = details: 10 µM unless noted
SW-620 colon = details: 10 µM unless noted
HCT-116 colon = details: 10 µM unless noted
HCC-2998 colon = details: 10 µM unless noted
KM12 colon = details: 10 µM unless noted

Measured: growth

N#CCN1C(=O)C(Cc2ccccc2)N=C(c2cccc(O)c2)c2ccc(Cl)cc21 (configuration not stated)
inactive: UACC-62 melanoma 103% [30 µM] | TK-10 renal 102% [30 µM] | MCF7 breast 100% [30 µM]

[O-]/[N+](=C\c1ccc(-n2cc(Cc3ccccc3Cc3cn(-c4ccc(/C=[N+](/[O-])c5ccccc5)cc4)nn3)nn2)cc1)c1ccccc1
inactive: HL-60(TB) leukemia 98.4%

CN1CC[C@@H](c2c(O)cc(O)c3c(=O)cc(-c4ccccc4Cl)oc23)[C@@H]1CO
active: HL-60(TB) leukemia -28.6%

N#CCN1C(=O)C(CCC(N)=O)N=C(c2ccc(O)cc2)c2cc(Cl)ccc21 (configuration not stated)
inactive: UACC-62 melanoma 91.5% [30 µM] | TK-10 renal 98.2% [30 µM] | MCF7 breast 93.4% [30 µM]

NC(=O)CN1C(=O)C(Cc2ccc(O)cc2)N=C(c2cccc(O)c2)c2ccccc21 (configuration not stated)
inactive: UACC-62 melanoma 80.7% [30 µM] | TK-10 renal 106% [30 µM] | MCF7 breast 75.5% [30 µM]

Oc1ccccc1OB(Oc1ccccc1O)N(CCCl)CCCl
active: NCI-H522 lung -6.22% | HL-60(TB) leukemia 0.713%
inactive: NCI-H226 lung 101% | HOP-62 NSCLC 104% | NCI-H460 lung 68.3% | 786-0 renal 92.3% | COLO 205 colon 98.4% | DU-145 prostate 86.9% | K-562 leukemia 96.2% | MALME-3M melanoma 89.9% | MDA-MB-231 breast 71% | RXF 393 renal 94.9% | SF-268 CNS 63.5% | SF-295 CNS 102% | SF-539 CNS 63.2% | UACC-257 melanoma 84.4% | M14 melanoma 85.2% | HCT-15 colon 75.7% | SNB-75 CNS 92.8% | SNB-19 CNS 87.2% | PC-3 prostate 82.8% | SK-MEL-5 melanoma 89.9% | UACC-62 melanoma 94.7% | LOX IMVI melanoma 89.4% | SK-MEL-28 melanoma 110% | SK-MEL-2 melanoma 104% | SN12C renal 78.4% | UO-31 renal 51.9% | TK-10 renal 98.9% | ACHN renal 86.1% | CAKI-1 renal 80.4% | A498 renal 88.6% | CCRF-CEM leukemia 18.4% | MOLT-4 leukemia 57.6% | SR leukemia 36.5% | RPMI-8226 leukemia 39.2% | OVCAR-8 ovarian 77.2% | OVCAR-5 ovarian 102% | OVCAR-4 ovarian 96.8% | IGROV1 ovarian 52.4% | OVCAR-3 ovarian 73.8% | HS 578T breast 106% | NCI/ADR-RES ovarian 85% | T-47D breast 101% | BT-549 breast 49.4% | MDA-MB-435 melanoma 87.4% | SW-620 colon 82.9% | MCF7 breast 88.2% | HCT-116 colon 86.8% | HCC-2998 colon 98.4% | KM12 colon 69.4%
